An excerpt weighted towards active compounds, which were near 2.4% of everything screened.
D2 ag-1: activates the human D2 dopamine receptor; HEK293 T-REx D2 cells, calcium flux agonist mode; 340,000 compounds, 0.53% hits; P14416; activation, % at 2 µM;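 active means activation over 3 SD above normal in the single-dose calcium agonist read, cut at about 30% in these data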; further: 0% is about no effect
Target sequence (P14416 whole entry, looked up): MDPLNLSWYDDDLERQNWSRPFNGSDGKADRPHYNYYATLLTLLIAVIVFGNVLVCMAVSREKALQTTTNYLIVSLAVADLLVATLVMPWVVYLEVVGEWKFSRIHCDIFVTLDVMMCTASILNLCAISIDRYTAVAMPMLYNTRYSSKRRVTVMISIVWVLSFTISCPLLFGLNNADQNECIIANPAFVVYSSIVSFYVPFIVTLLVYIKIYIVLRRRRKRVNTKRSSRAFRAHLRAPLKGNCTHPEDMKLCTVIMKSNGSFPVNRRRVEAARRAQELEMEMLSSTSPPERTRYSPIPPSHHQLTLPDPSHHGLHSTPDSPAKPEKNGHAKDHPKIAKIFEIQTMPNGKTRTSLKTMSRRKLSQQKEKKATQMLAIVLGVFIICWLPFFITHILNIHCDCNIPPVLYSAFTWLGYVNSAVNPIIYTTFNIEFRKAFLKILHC
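Tetracycline-induced HEK293 Trex cells with D2 receptor force-coupled to calcium signaling, plated overnight at 30 C and loaded with no-wash calcium dye. Calcium flux read kinetically for 180 s after compound addition; responses flag agonists.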
D2 PAM-1: potentiates the human D2 dopamine receptor allosterically; potentiation, % (test concentration not listed); 360,000 compounds, 0.23% hits; P14416; DiscoveRx D2 beta-arrestin cells, luminescence, 90 min; 100% = 57 uM dopamine signal; in the data active means potentiation above about 50%; inconclusive means mostly about 30% to 49%
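PathHunter beta-arrestin assay in DiscoveRx D2 cells. Compounds were added with an EC20 of dopamine (50 nM final) for 90 min at 37 deg C. Luminescence was read 1 h after detection reagent, with 57 uM dopamine as the EC100 control.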
D2 ag-2: human D2 receptor agonism in beta-arrestin assay; P14416; DiscoveRx PathHunter D2 beta-arrestin, luminescence, 90 min; 100% = 57 uM dopamine signal; activation, % (concentration not given with the values); 360,000 compounds, 0.084% hits; in the data active means activation above about 40%; inconclusive means between about 15% and that limit
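DiscoveRx PathHunter D2 beta-arrestin cells (2,100/well) attached overnight, then compound-stimulated 90 min at 37 C in HBSS/10 mM HEPES/0.1% Tween-20 buffer; beta-galactosidase complementation read by luminescence after 1 h at ambient temperature. Dopamine 57 uM final (EC100) as control.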
D2 PAM-2: positively modulates the human D2 dopamine receptor allosterically. P14416. HEK293 T-REx D2, calcium flux, EC20 dopamine potentiation. potentiation, % at 10 µM. 340,000 compounds, 0.34% hits. AID 485347;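 active means potentiation over 3 SD above the plate norm, cut at about 30% in these data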; further: 0% is about no effect
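Cells plated with tetracycline inducer and held overnight at 30 C; calcium dye loaded 30–90 min at room temperature; baseline taken, compound added and read 180 s; EC20 dopamine then added and read 180 s.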
D2 antag: D2 dopamine receptor (human) antagonism; P14416; HEK293 TREx D2 cells, calcium flux, dopamine EC80; inhibition, % at 10 µM; 340,000 compounds, 2% hits; AID 485344; in the data active means inhibition above about 30%; inactive means below that, where a call was filed; further: 0% is about no effect
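Measurement of antagonist activity uses fluorescent calcium dye in inducible HEK293 T-REx D2 cells: 10 s baseline, compound addition with 180 s read, EC80 dopamine addition with a further 180 s read.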
D3 arrestin ag: D3 receptor agonism confirmed, beta-arrestin readout | shares compounds with D2 ag-1 | AID 720506 | Potency, µM (doses to about 76.9 µM), for inactives: top-dose activation, actives largely listed as activators | 2,300 compounds, 4% hits | DiscoveRx D3 beta-arrestin cells, luminescence, 90 min;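 further: potency means the concentration at half of the fitted maximal effect; 100% = dopamine control response; nearly all actives have a fitted effect of over 70% in size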
D2 ag-3: activates human D2 dopamine receptor in D3 counterscreen; Potency, µM (top dose mostly 76.9 µM), inactives show top-dose activation, actives largely listed as activators; shares compounds with D2 ag-1; DiscoveRx PathHunter D2 beta-arrestin, luminescence, 90 min; response scale: percent relative to full dopamine signal; AID 720507; 2,300 compounds, 5.9% hits; further: potency means the concentration at half of the fitted maximal effect; % of control where 0% means no effect; nearly all actives have a fitted effect of over 70% in size
Numbers without * were called inactive; ? = inconclusive; nt = no result given; ! = not confirmed by another sample. Unless noted, the call rests on the fitted dose curve; in most records, active means well fitted activation curve with a large enough effect; inconclusive means small, poorly fitted or top-dose-only effect; inactive means flat fitted curve, though single readings scatter.

SMILES	D2 ag-1	D2 PAM-1	D2 ag-2	D2 PAM-2	D2 antag	D3 arrestin ag	D2 ag-3
O=C(CCc1nnc2n(Cc3ccc(F)cc3)c(=O)c3ccccc3n12)N1CCN(c2ccccn2)CC1	53*	-6	-5	-27	12	-13%	-8%
COc1ccc(CN2CCC(C(=O)c3cccc(Cl)c3)CC2)cc1	nt	-4	1	-13	nt	nt	nt
Cc1ccc(N/C(N)=N/c2nc(C)cc(C)n2)cc1	80*	-27	0	-34	31*	-4%	4%
COc1ccc(NC(=O)Cn2cnc3c(nc4n3CCCCC4)c2=O)c(OC)c1	1	nt	nt	-13	nt	nt	nt
CCOC(=O)C1CCN(Cc2ccc(OC)cc2OC)CC1	-1	-15	0	12	23	nt	nt
CCOC(=O)c1[nH]c(C)c(CCC(=O)NCc2ccc(C)cc2)c1C	0	nt	nt	8	nt	nt	nt
c1ccc(-c2nnc(CN3CCCCC3)o2)cc1	2	-10	-9	-3	4	nt	nt
O=C(c1ccco1)N1CCN(Cc2cccnc2)CC1	70*	16	?	-14	31*	?	?
COc1ccc(CCNC(=O)CCn2c(=O)[nH]c3cc(OC)c(OC)cc3c2=O)cc1OC	0	17	-1	-4	13	nt	nt
Cc1cc(NC(=O)CSc2nc(=O)n3cc(Cl)ccc3n2)no1	nt	-3	-1	nt	nt	nt	nt
O=C(CCC1CCCC1)N1CCC(N2CCN(c3ccccc3)CC2)CC1	53*	-22	0	-23	77*	1%	12%
CCCN(CCC)CCCNC(=O)CC1Nc2ccccc2NC1=O (stereo not given)	51*	2	1	-7	24	-5%	-1%
c1cnc(N2CCN(Cc3ccc4c(c3)OCO4)CC2)nc1	80*	62*!	41*!	-26	89*	?	0.05µM*
CCOC(=O)C1(CCOc2ccccc2)CCN(Cc2ccc(COC)o2)CC1	-1	-15	-2	-14	-3	nt	nt
COc1ccc(C(=O)Nc2ccc3c(c2)N(C2CCCC2)C(=O)c2ccccc2S3)cc1OC	0	nt	nt	8	nt	nt	nt
O=C(c1noc2c1CCCC2)N1CCCC(N2CCN(c3ccccc3F)CC2)C1 (stereo not given)	41*	-20	2	-14	15	1%	6%
Cc1cc(S(=O)(=O)NCCc2csc(-c3cccc(F)c3)n2)ccc1F	nt	nt	nt	1	nt	nt	nt
COc1ccc(S(N)(=O)=O)cc1C(=O)NCCCN1CCN(c2cccc(Cl)c2)CC1	56*	-12	10	-19	50*	13%	24%
CN1CCN(S(=O)(=O)c2ccc(SCCOc3ccccc3)nc2)CC1	-1	-8	-3	-2	9	nt	nt
Cc1ccc(C)c(CN2C(=O)c3ccccc3S(=O)c3ccc(C(=O)N4CCCCC4)cc32)c1 (stereo not given)	nt	nt	nt	12	nt	nt	nt
O=C(CCN1CCN(c2ccccc2F)CC1)Nc1ccccc1Cl	70*	-10	-1	-24	88*	-3%	21%
COc1ccccc1C(=O)NC1CCCc2ccccc21 (stereo not given)	2	-5	2	2	8	nt	nt
O=C(CCN1CCN(c2ccc(F)cc2)CC1)Nc1ccccc1F	35*	-17	2	-37	65*	4%	-1%
CNC(=O)N(O)C1N(/N=C/c2cc(Br)ccc2O)C(=S)SC1(C)C (stereo not given)	48*	12	59*	-19	50*	-8%	?
COc1c(C)cccc1C(=O)Nc1cccc2ccc(C)nc12	nt	nt	nt	-8	nt	nt	nt
SMILES	D2 ag-1	D2 PAM-1	D2 ag-2	D2 PAM-2	D2 antag	D3 arrestin ag	D2 ag-3
CCOc1ccc(NC(=O)NCCN2CCN(c3ccccc3F)CC2)cc1	77*	-8	?	-29	79*	?	?
COc1ccccc1/C=C1\SC(=S)N(Nc2nc(C)cc(C)n2)C1=O	0	-15	-2	3	-13	nt	nt
CC(C)(C)OC(=O)N1CCC(c2c(C(=O)NCCN3CCOCC3)cnn2-c2ccc(F)cc2F)CC1	0	nt	nt	-6	nt	nt	nt
Cc1ccccc1CN1CCN(C(=O)c2ccco2)CC1	81*	26	47*	-28	70*	?	20µM*
CC(Sc1nnc(-c2cccnc2)n1N)C(=O)NCCC1=CCCCC1 (stereo not given)	47*	-7	3	-2	12	14%	23%
COc1ccc(OC)c(-n2c(CN3CCC(C(N)=O)CC3)nc3ccccc3c2=O)c1	57*	3	0	-15	5	0%	0%
COc1cccc(CN2CCN(C(=O)c3cccs3)CC2)c1OC	90*	-4	?	-25	71*	?	?
Cc1ccc(CN2CCN(c3ncccn3)CC2)o1	85*	?	?	-26	86*	-6%	?
CC(C)NC(=O)CSc1nc2ccccc2c(=O)n1Cc1ccc(C(=O)NC(C)C)cc1	-2	nt	nt	-4	nt	nt	nt
CCOC(=O)N1CCC(Nc2c(NCCN3CCN(c4ccccc4F)CC3)c(=O)c2=O)CC1	43*	-11	2	-9	24	?	3%
CCC(CC)c1nnc(NC(=O)CS(=O)(=O)Cc2ccccc2)s1	nt	9	0	nt	nt	nt	nt
COCc1cc(C)nc(SCc2ccc(F)cc2)c1C#N	0	-1	-4	9	42*	-10%	-2%
O=C(Nc1cccc(Cl)c1)c1ccc(F)c(S(=O)(=O)NCc2ccc3c(c2)OCO3)c1	-2	-8	5	-1	2	3%	4%
O=C(c1cccs1)N(Cc1ccco1)C1CCS(=O)(=O)C1 (stereo not given)	58*	21	?	-20	41*	17%	25%
Cn1c(N)c(C(=O)Nc2ccccc2)c(=O)[nH]c1=O	nt	-6	1	nt	nt	nt	nt
Cc1ccc(C)c(NC(=O)CN2C(=O)NC(CCc3ccccc3)C2=O)c1 (stereo not given)	nt	-6	-6	nt	nt	nt	nt
CC(=O)Nc1ccc(NC(=O)CSc2ccc3nnc(CCNC(=O)c4ccccc4)n3n2)cc1	1	-6	-2	-4	-3	nt	nt

From PubChem
